Assay results: ChEMBL document CHEMBL1961873, “Compounds: GSK PKIS; Assays: Nanosyn kinase panel” (2012)

Legend:
[1] = system: Epidermal growth factor receptor (Homo sapiens), P00533 [T790M]; details: at 1 µM
[2] = system: Epidermal growth factor receptor (Homo sapiens), P00533 [L858R,T790M]; details: at 0.1 µM
[3] = system: Epidermal growth factor receptor (Homo sapiens), P00533 [L858R,T790M]; details: at 1 µM
[4] = target: Ephrin type-A receptor 2 (Homo sapiens) (UniProt P29317); details: at 0.1 µM
[5] = target: Ephrin type-A receptor 2 (Homo sapiens) (UniProt P29317); details: at 1 µM
[6] = target: T1, Ephrin type-A receptor 3 (Homo sapiens) (UniProt P29320); details: at 0.1 µM
T1 sequence (whole entry): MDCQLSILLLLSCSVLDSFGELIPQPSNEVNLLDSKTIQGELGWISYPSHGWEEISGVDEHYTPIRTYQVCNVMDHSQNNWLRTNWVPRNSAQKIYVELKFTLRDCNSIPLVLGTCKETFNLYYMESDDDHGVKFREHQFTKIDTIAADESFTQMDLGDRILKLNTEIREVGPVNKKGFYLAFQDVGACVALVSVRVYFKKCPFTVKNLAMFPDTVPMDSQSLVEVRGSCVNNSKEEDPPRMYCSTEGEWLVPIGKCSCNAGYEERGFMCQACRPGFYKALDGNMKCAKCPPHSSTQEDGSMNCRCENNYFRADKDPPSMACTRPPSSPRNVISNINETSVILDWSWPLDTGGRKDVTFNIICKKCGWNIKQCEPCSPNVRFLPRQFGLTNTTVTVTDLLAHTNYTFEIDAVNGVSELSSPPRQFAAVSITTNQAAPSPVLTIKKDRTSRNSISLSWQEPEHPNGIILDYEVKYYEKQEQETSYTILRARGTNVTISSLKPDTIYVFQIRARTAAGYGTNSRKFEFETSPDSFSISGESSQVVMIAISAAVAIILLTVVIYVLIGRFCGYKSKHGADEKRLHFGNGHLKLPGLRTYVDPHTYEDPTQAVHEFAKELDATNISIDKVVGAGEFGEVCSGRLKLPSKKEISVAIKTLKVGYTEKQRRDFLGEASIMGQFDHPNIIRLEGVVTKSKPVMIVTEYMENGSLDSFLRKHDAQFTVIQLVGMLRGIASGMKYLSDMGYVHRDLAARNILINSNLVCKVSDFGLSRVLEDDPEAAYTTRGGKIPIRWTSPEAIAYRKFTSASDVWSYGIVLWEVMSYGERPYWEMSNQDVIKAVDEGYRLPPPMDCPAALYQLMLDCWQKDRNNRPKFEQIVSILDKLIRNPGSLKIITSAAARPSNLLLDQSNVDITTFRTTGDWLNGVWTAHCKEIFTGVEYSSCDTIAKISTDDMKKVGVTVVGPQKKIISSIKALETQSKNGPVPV

[7] = target: T1, Ephrin type-A receptor 3 (Homo sapiens); details: at 1 µM
[8] = target: Ephrin type-A receptor 4 (Homo sapiens) (UniProt P54764); details: at 0.1 µM
[9] = target: Ephrin type-A receptor 4 (Homo sapiens) (UniProt P54764); details: at 1 µM
[10] = target: T2, Ephrin type-B receptor 2 (Homo sapiens) (UniProt P29323); details: at 0.1 µM
T2 sequence (whole entry): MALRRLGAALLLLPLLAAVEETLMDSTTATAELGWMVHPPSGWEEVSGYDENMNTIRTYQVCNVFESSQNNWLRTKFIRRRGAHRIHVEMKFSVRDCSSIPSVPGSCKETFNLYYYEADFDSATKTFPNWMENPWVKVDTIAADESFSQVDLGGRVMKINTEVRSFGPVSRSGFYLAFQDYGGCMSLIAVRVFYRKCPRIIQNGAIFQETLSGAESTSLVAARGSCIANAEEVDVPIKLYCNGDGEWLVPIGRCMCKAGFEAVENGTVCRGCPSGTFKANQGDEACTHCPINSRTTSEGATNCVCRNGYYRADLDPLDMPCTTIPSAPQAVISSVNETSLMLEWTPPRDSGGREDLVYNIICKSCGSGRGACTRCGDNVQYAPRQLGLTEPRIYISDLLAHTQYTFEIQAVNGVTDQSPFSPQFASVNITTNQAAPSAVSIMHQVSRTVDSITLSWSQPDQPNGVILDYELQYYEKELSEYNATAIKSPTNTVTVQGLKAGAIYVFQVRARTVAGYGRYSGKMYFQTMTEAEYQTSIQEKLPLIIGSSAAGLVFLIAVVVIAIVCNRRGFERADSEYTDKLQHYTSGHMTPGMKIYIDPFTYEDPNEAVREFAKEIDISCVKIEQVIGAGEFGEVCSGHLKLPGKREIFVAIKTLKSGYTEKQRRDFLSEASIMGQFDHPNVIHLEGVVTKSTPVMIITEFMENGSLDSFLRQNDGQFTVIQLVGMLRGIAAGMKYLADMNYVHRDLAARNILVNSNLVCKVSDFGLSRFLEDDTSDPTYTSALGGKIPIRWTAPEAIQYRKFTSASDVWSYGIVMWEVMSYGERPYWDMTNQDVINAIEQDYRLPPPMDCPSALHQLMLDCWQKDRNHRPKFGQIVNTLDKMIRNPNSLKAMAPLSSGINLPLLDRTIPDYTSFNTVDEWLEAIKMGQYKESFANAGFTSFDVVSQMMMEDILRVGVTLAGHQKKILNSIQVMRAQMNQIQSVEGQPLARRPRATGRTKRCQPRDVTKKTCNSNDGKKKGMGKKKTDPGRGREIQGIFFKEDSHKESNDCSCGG

[11] = target: T3, Ephrin type-B receptor 3 (Homo sapiens) (UniProt P54753); details: at 0.1 µM
T3 sequence (whole entry): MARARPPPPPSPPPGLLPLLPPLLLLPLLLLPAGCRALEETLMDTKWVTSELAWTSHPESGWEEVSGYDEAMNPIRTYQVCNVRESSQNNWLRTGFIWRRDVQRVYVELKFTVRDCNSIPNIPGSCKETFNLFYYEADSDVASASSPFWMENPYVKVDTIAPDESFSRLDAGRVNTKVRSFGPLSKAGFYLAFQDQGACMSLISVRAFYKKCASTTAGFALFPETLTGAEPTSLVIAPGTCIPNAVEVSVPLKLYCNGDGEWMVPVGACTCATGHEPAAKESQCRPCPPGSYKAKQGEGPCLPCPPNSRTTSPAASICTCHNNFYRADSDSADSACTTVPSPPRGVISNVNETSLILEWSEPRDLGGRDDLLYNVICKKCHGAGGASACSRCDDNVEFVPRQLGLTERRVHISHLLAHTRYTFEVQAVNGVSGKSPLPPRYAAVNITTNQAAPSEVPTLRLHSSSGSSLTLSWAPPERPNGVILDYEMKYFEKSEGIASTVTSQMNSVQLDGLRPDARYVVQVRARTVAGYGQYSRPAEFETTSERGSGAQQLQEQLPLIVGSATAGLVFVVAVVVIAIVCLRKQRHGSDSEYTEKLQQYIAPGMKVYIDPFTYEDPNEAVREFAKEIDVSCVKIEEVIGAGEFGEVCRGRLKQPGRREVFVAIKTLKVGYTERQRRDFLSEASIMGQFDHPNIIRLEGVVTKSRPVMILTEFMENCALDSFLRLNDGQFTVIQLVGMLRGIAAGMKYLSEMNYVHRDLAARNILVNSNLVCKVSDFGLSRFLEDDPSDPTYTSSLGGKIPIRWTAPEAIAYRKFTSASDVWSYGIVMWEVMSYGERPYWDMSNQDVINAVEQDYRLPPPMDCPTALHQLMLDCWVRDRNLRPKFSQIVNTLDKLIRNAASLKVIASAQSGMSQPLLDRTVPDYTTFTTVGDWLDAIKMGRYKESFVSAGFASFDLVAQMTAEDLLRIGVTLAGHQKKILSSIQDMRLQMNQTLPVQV

[12] = target: T3, Ephrin type-B receptor 3 (Homo sapiens); details: at 1 µM
[13] = target: T4, Ephrin type-B receptor 4 (Homo sapiens) (UniProt P54760); details: at 0.1 µM
T4 sequence (whole entry): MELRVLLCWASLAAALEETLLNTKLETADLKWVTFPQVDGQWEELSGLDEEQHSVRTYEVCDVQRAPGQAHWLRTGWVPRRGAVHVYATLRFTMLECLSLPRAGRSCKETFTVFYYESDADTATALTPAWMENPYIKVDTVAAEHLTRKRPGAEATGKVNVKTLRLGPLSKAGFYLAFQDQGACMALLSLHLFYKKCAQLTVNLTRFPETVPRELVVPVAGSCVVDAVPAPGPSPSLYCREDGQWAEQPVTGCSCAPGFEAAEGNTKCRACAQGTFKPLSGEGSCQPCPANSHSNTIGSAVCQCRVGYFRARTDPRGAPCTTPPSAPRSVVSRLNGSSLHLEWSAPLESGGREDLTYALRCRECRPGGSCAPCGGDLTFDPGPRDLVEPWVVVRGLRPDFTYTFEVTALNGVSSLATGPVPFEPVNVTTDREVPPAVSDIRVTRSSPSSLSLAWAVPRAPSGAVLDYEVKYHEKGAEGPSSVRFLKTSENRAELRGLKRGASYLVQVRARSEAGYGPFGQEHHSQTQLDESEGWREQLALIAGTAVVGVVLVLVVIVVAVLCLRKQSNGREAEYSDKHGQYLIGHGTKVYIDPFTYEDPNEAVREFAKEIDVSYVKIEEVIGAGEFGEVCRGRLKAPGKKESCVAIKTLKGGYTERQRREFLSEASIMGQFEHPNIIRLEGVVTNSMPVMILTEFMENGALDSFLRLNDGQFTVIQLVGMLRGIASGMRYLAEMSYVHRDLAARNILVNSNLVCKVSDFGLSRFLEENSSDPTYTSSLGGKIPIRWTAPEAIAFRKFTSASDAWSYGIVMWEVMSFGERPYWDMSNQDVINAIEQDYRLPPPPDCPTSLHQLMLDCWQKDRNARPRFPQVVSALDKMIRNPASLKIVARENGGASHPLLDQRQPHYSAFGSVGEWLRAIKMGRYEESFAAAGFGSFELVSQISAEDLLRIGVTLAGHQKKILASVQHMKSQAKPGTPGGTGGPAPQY

[14] = target: T4, Ephrin type-B receptor 4 (Homo sapiens); details: at 1 µM
[15] = target: Receptor tyrosine-protein kinase erbB-2 (Homo sapiens) (UniProt P04626); details: at 0.1 µM
[16] = target: Receptor tyrosine-protein kinase erbB-2 (Homo sapiens) (UniProt P04626); details: at 1 µM
[17] = target: Receptor tyrosine-protein kinase erbB-4 (Homo sapiens) (UniProt Q15303); details: at 0.1 µM
[18] = target: Receptor tyrosine-protein kinase erbB-4 (Homo sapiens) (UniProt Q15303); details: at 1 µM
[19] = target: Tyrosine-protein kinase Fer (Homo sapiens) (UniProt P16591); details: at 0.1 µM;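 note: reported figures are averaged percent inhibition of FER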
[20] = target: T2, Ephrin type-B receptor 2 (Homo sapiens); details: at 1 µM

Sequence of Receptor tyrosine-protein kinase erbB-2 (Homo sapiens) (P04626 whole entry): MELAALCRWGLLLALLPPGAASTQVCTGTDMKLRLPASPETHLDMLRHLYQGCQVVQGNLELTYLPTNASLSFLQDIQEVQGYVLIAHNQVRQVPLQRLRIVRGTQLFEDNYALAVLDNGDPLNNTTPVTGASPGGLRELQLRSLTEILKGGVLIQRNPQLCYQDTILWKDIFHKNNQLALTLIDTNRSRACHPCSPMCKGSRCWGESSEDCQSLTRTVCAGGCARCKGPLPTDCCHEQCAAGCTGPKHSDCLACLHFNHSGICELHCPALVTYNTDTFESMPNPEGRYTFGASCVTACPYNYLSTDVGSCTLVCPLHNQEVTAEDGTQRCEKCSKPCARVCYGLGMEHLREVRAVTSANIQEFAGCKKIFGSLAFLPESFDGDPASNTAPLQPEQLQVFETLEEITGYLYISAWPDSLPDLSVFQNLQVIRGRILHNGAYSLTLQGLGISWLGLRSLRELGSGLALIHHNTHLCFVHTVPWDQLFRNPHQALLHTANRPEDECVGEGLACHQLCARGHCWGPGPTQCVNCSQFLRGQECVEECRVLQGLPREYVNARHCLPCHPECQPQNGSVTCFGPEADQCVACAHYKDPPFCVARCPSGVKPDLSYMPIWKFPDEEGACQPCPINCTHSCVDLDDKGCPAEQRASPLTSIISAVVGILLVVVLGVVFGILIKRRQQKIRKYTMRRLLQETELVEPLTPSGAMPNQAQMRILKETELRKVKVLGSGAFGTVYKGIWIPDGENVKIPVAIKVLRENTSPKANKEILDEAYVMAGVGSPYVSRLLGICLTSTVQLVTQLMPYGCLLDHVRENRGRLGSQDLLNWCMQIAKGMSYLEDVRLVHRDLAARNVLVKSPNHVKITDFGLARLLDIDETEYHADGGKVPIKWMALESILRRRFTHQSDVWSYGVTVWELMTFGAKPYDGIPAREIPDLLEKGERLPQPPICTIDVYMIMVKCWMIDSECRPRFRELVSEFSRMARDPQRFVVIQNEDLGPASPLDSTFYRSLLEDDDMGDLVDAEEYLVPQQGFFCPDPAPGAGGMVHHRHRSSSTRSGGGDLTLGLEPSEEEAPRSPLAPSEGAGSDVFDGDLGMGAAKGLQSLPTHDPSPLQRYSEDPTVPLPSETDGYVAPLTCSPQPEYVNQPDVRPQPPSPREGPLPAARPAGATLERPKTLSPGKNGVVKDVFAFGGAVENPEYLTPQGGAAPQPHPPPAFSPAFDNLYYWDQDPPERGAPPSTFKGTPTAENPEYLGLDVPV
Sequence of Receptor tyrosine-protein kinase erbB-4 (Homo sapiens) (Q15303 whole entry): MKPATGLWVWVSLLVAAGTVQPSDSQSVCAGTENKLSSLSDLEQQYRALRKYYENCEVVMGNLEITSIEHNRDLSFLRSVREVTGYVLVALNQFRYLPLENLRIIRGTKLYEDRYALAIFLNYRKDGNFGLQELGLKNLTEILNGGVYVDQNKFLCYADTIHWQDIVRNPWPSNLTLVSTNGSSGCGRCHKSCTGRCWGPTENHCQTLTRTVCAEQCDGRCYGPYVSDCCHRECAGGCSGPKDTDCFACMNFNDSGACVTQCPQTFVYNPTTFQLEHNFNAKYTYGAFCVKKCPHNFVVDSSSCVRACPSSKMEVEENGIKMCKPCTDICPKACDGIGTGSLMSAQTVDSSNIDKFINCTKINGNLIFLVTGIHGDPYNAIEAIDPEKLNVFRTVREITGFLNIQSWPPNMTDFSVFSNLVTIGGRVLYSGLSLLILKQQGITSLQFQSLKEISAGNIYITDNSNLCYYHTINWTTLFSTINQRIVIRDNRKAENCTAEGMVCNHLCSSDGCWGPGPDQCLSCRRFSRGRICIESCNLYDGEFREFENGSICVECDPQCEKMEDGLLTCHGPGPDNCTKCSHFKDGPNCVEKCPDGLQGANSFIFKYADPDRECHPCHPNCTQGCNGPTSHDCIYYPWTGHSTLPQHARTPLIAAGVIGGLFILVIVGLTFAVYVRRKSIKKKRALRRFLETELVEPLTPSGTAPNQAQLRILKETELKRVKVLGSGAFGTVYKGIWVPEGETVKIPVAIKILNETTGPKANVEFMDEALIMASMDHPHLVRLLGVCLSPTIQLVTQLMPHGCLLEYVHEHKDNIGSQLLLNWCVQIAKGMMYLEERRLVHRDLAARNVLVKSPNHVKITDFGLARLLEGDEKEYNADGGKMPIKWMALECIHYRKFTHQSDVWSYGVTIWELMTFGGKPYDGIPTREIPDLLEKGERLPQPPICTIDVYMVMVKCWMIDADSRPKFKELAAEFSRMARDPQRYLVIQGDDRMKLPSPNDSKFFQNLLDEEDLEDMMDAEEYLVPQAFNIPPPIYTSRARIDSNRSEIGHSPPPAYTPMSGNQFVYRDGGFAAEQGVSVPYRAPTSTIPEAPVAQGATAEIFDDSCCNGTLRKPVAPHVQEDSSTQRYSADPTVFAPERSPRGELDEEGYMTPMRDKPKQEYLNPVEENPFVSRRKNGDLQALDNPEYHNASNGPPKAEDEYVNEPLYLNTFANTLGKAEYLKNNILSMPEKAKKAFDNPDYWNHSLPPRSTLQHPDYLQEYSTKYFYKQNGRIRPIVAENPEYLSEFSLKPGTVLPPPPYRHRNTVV
Sequence of Ephrin type-A receptor 2 (Homo sapiens) (P29317 whole entry): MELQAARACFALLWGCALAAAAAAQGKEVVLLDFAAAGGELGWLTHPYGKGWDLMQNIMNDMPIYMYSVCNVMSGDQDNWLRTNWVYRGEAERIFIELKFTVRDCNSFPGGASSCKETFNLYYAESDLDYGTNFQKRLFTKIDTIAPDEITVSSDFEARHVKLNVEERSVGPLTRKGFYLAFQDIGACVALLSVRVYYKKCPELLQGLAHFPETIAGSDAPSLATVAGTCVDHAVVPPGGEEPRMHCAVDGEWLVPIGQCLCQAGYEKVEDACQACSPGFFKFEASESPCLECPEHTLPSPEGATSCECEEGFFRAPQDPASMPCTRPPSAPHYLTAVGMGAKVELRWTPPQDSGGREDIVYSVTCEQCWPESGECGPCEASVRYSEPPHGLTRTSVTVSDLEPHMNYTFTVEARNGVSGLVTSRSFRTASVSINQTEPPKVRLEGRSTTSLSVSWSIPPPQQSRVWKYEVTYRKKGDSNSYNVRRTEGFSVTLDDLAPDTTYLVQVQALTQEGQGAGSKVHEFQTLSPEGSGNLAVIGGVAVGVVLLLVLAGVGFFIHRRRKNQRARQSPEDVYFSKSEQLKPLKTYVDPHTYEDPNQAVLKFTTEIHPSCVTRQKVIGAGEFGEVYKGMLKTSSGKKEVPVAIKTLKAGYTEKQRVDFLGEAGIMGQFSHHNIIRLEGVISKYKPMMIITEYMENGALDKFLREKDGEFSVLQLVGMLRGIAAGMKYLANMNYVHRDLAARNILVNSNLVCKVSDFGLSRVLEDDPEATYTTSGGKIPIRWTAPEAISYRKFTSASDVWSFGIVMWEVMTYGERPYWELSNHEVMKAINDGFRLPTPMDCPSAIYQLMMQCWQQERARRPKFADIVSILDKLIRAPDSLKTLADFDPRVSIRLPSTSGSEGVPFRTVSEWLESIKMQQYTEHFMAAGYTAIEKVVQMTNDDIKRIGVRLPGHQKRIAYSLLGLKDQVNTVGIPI
Sequence of Epidermal growth factor receptor (Homo sapiens), P00533 [T790M] (P00533 whole entry T790M): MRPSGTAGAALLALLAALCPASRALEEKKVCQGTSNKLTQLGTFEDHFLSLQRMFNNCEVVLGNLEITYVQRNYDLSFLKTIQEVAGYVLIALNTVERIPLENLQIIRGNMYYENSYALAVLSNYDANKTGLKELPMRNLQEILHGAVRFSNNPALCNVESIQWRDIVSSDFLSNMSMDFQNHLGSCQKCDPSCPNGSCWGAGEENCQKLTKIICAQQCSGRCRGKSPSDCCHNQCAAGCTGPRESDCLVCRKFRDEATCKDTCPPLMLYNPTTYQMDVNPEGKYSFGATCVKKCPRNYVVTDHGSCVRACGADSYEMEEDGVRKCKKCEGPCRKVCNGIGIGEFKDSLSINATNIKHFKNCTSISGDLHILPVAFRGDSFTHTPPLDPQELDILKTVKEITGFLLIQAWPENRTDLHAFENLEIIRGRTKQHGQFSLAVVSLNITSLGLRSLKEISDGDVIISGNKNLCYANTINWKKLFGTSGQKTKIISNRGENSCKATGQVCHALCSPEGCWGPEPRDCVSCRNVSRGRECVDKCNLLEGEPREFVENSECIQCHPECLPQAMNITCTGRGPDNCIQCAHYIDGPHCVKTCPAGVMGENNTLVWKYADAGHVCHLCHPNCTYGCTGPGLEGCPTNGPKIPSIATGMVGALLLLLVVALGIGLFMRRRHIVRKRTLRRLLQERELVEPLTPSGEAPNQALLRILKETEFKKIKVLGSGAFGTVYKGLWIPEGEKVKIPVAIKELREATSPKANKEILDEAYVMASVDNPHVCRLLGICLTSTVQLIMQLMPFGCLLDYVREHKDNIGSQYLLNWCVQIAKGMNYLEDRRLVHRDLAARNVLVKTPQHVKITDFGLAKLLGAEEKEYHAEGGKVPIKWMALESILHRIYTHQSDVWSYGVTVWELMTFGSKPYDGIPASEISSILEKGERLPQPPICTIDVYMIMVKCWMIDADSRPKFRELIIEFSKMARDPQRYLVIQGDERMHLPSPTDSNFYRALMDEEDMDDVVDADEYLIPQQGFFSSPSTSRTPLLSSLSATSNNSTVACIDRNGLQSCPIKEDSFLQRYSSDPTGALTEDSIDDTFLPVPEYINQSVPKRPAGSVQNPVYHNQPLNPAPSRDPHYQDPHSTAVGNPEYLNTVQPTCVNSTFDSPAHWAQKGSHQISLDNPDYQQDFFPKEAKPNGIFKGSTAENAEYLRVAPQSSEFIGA

`CS(=O)(=O)Nc1cccc(-c2ccc3c(NC(=O)C4CC4)n[nH]c3c2)c1` was tested. Which inhibition [1] did it give?
The inhibition was -1.01%.

And the inhibition [2]?
Its inhibition is 0.55%.

What about the inhibition [3] of the same compound?
Its inhibition is -1.6%.

What about the inhibition [4] of the same compound?
Its inhibition is 0.19%.

What about the inhibition [5] of the same compound?
Its inhibition is 1.68%.

What about the inhibition [6] of the same compound?
Its inhibition is 1.66%.

What about the inhibition [7] of the same compound?
The inhibition was -1.02%.

What about the inhibition [8] of the same compound?
Its inhibition is 1.83%.

And the inhibition [9]?
The inhibition was -7.46%.

What about the inhibition [10] of the same compound?
Its inhibition is -4.01%.

What about the inhibition [11] of the same compound?
The inhibition was 4.48%.

And the inhibition [12]?
The inhibition was -3.94%.

And the inhibition [13]?
The inhibition was 0.62%.

What about the inhibition [14] of the same compound?
Its inhibition is 0.5%.

What about the inhibition [15] of the same compound?
Its inhibition is 0.54%.

What about the inhibition [16] of the same compound?
Its inhibition is -4.31%.

What about the inhibition [17] of the same compound?
The inhibition was 6.04%.

What about the inhibition [18] of the same compound?
Its inhibition is 8.34%.

What about the inhibition [19] of the same compound?
Its inhibition is -0.81%.

Which results are given for `NC(=O)c1sc(-n2cnc3ccccc32)cc1OCc1ccccc1Br`?
inhibition [1]: 1.85%; inhibition [2]: 2.85%; inhibition [3]: 1.45%; inhibition [4]: 0.63%; inhibition [5]: 0.39%; inhibition [6]: 1.18%; inhibition [7]: 3.38%; inhibition [8]: 6.29%; inhibition [9]: 9.89%; inhibition [10]: 5.64%; inhibition [20]: 10.9%; inhibition [11]: 4.52%; inhibition [12]: 6.83%; inhibition [13]: 1.58%; inhibition [14]: 3.37%; inhibition [15]: 0.61%; inhibition [16]: 3.64%; inhibition [17]: 3.34%; inhibition [18]: 9.23%; inhibition [19]: -0.27%

Which results are given for `O=C1Nc2ccccc2/C1=C/Nc1ccc2[nH]c(=O)[nH]c2c1`?
inhibition [1]: 7.07%; inhibition [2]: 4.62%; inhibition [3]: 3.05%; inhibition [4]: 2.36%; inhibition [5]: 3.88%; inhibition [6]: 5.7%; inhibition [7]: 9.27%; inhibition [8]: 12.9%; inhibition [9]: 16.3%; inhibition [10]: 15.9%; inhibition [20]: 20.6%; inhibition [11]: 6.46%; inhibition [12]: 5.55%; inhibition [13]: 5.44%; inhibition [14]: 5.98%; inhibition [15]: 3.93%; inhibition [16]: 2.8%; inhibition [17]: 9.76%; inhibition [18]: 15.3%; inhibition [19]: 3.27%

For `CCS(=O)(=O)c1ccc(OC)c(Nc2nccc(N(C)c3ccc4c(C)n[nH]c4c3)n2)c1`, which inhibition [1] is on record?
Its inhibition is 18.8%.

What about the inhibition [2] of the same compound?
The inhibition was 2.67%.

What about the inhibition [3] of the same compound?
The inhibition was 4.47%.

What about the inhibition [4] of the same compound?
The inhibition was 3.32%.

And the inhibition [5]?
Its inhibition is 10.1%.

What about the inhibition [6] of the same compound?
The inhibition was 4.4%.

What about the inhibition [7] of the same compound?
The inhibition was 12.2%.

What about the inhibition [8] of the same compound?
The inhibition was 11.8%.

And the inhibition [9]?
The inhibition was 45.3%.

What about the inhibition [10] of the same compound?
Its inhibition is 16.4%.

What about the inhibition [20] of the same compound?
The inhibition was 43.6%.

And the inhibition [11]?
Its inhibition is 2.23%.

What about the inhibition [12] of the same compound?
Its inhibition is 6.04%.

What about the inhibition [13] of the same compound?
The inhibition was 17.4%.

And the inhibition [14]?
Its inhibition is 65.8%.

What about the inhibition [15] of the same compound?
The inhibition was 7.28%.

What about the inhibition [16] of the same compound?
The inhibition was 13.4%.

And the inhibition [17]?
Its inhibition is 18.5%.

What about the inhibition [18] of the same compound?
Its inhibition is 60.5%.

What about the inhibition [19] of the same compound?
Its inhibition is 2.69%.
